Shown is part of a subset that was picked to be rich in hits.
mcGAS MS inh: blocks mouse cGAS cGAMP production; 0.18% of 130,000 active; recombinant mouse cGAS, cGAMP by RapidFire MS; inhibition, % at 12.5 µM; Q8C6L5;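 active = inhibition of cGAS enzyme activity at or above 60%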;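 also: enzyme stimulated by 45 bp dsDNA with ATP and GTP substrates; cGAMP share of summed cGAMP plus half ATP and half GTP signals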
Target sequence (Q8C6L5 whole entry, looked up): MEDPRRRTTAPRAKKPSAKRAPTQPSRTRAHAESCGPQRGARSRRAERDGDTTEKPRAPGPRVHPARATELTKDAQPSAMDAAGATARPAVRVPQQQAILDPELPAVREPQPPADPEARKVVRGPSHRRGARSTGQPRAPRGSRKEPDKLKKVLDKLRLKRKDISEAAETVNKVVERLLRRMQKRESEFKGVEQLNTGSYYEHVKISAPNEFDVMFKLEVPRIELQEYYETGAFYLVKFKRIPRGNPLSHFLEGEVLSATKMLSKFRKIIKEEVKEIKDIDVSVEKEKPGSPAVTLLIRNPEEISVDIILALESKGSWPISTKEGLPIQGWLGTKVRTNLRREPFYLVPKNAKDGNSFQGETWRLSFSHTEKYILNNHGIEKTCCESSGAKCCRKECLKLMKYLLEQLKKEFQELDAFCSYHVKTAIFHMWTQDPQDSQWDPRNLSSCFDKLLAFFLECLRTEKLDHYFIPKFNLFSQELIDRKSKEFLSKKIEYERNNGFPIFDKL
Starred values were filed as active, the others as inactive.

SMILES	mcGAS MS inh
CC(Cc1cccs1)NCC(=O)Nc1cnccn1 (stereo unspecified)	-9
O=c1c2ccccc2nc(Cc2ccccc2)n1-c1cccc(O)c1	-4
Cc1nc2ccc(N)cc2c(=O)n1-c1ccccc1	-4
CCOc1ccc(F)cc1NC(=O)c1cc(C)n(C(C)(C)C)n1	-7
NC(=S)N/N=C\c1coc2ccccc2c1=O	95*
O=C(c1cc([N+](=O)[O-])c[nH]1)C(Cl)(Cl)Cl	-9
CC[C@@]1(O)C[C@H](O[C@H]2C[C@H](N(C)C)[C@H](O)[C@H](C)O2)c2c(cc3c(c2O)C(=O)c2c(O)ccc(O)c2C3=O)[C@H]1C(=O)OC	97*
CN(C)C(=O)Oc1c(I)cc(Cl)c2cccnc12	-6
CC(=O)NS(=O)(=O)c1ccc(NC(=O)c2cccn(Cc3cccc(C)c3)c2=O)cc1	-4
c1cnc(N2CCC3(CCCN(CC4CC4)C3)C2)nc1 (stereo unspecified)	-8
Cc1cc(C)cc(CC(C)NC(=O)NCCC(=O)N(C)C)c1 (stereo unspecified)	-2
CC[C@@]1(O)C[C@H](O)c2c(cc3c(c2O)C(=O)c2c(O)ccc(O)c2C3=O)[C@H]1C(=O)OC	-9
O=C(Nc1ccon1)c1cccn(Cc2cccc(C(F)(F)F)c2)c1=O	-4
Cc1cccc(Cn2cccc(C(=O)Nc3cc(Cl)ccc3C#N)c2=O)c1	-9
O=c1c2ccccc2[se]n1-c1ccccc1	94*
